CtBP-E1A inh – qHTS Assay for Inhibitors of the CtBP/E1A Interaction. AlphaScreen GST-E1A/His-CtBP binding, 1536-well; hits give low values. 340,000 tested, 0.49% active. activity change, % (concentration not given with the values). CtBP / adenovirus E1A interaction (AlphaScreen); in the data active = activity change below about -65%; inconclusive = mostly about -30% to -63%
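Homogeneous bead-based format: GST-tagged E1A captured on glutathione donor beads, His-tagged CtBP on nickel acceptor beads; compounds precede bead addition by 2 h at 37 °C.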
TDP1 block – qHTS Assay for Inhibitors of Tyrosyl-DNA Phosphodiesterase (TDP1); Potency, µM (top dose mostly 130 µM), without a hit: top-dose activity change, negative = inhibition, most hits filed as inhibitors; 350,000 tested, 0.28% active; recombinant TDP1, AlphaScreen DNA substrate cleavage; AID 485290, 2010; note: potency is the fitted concentration of half-maximal effect; nearly all actives have a fitted effect of over 40% in size
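Enzyme-compound mixtures sat 15 min at room temperature, followed by a 5 min reaction with 15 nM final substrate and 10 min with AlphaScreen beads. Recombinant human Tdp1 was used at 1 nM final.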
Six1-Eya2 blk – qHTS Assay for Inhibitors of the Six1/Eya2 Interaction; AlphaScreen GST-Six1/His-Eya2 binding, biochemical; hits give low values; AID 651725, 2012; activity change, % (no concentration beside the values); 360,000 tested, 0.56% active; Homeobox protein SIX1 (Homo sapiens) + Protein phosphatase EYA2 (Homo sapiens), …; in the data active = activity change below about -65%; inconclusive = mostly about -30% to -63%
Target sequence (O00167 whole entry, looked up): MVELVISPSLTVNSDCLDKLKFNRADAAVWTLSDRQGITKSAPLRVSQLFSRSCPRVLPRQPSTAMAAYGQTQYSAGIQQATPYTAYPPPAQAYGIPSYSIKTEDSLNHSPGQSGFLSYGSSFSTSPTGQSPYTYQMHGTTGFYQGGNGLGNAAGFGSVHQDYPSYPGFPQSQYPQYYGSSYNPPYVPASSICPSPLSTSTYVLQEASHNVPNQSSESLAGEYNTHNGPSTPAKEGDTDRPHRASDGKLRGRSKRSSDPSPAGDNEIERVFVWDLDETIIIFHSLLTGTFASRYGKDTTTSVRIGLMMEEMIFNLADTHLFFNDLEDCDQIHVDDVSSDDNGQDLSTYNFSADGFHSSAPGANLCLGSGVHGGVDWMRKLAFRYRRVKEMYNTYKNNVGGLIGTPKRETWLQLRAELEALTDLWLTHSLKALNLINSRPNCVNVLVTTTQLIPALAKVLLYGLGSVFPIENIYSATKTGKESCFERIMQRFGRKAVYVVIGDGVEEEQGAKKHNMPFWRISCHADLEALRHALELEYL
Target sequence (Q15475 whole entry, looked up): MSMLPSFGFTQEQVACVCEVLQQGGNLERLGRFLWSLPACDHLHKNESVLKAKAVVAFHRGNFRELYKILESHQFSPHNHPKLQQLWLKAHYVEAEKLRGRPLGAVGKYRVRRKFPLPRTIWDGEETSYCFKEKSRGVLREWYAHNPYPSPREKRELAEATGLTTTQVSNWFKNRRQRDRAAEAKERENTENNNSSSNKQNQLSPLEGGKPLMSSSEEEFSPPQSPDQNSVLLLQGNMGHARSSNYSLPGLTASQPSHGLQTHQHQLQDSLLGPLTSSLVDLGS
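AlphaScreen with GST-Six1 and His-Eya2 (5X mix: 250 nM and 500 nM), glutathione donor and nickel acceptor beads; buffer 50 mM Tris pH 8.0, 300 mM NaCl, 1 mM TCEP; 1 h at 37 C in the dark.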
TDP1 cell noCPT – qHTS for Inhibitors of human tyrosyl-DNA phosphodiesterase 1 (TDP1): qHTS in cells in absence of CPT; DT40 Tdp1-/- hTDP1 cells, no CPT, ATP luminescence, 48 h; Potency, µM (titrated, usually from 46.2 µM), for the others: top-dose activity change, negative = growth inhibition, most hits filed as inhibitors; 420,000 tested, 15% active; AID 686978, 2013; note: potency is the fitted concentration of half-maximal effect; nearly all actives have a fitted effect of over 55% in size
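Growth kinetics read by CellTiter-Glo luminescence after ≥48 hr at 37 °C. Cells: DT40 Tdp1-/- stably carrying human TDP1, 400 per well, compound exposure in the absence of CPT (DMSO vehicle).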
IL-1B inflam inh – qHTS for Inhibitors of Inflammasome Signaling: IL-1-beta AlphaLISA Primary Screen; activity change, % at 57.5 µM; THP-1 LPS/ATP IL-1B secretion, AlphaLISA, 16 h; hits give low values; 360,000 tested, 4.7% active; AID 743279, 2014; in the data active = activity change below about -50%; inconclusive = mostly about -30% to -49%
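THP-1 cells pretreated 1 hr with compounds (up to 57.5 uM final), then stimulated with LPS (250 ng/mL final) plus ATP (1.25 mM final); secreted IL-1B measured by AlphaLISA after 16 hr, decreased signal indicating inhibition.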
TDP1 cell CPT – qHTS for Inhibitors of human tyrosyl-DNA phosphodiesterase 1 (TDP1): qHTS in cells in presence of CPT; 420,000 tested, 12% active; Potency, µM (highest dose often 46.2 µM), without a hit: at the highest dose activity change, negative = growth inhibition, hits mostly inhibitors; chicken DT40 Tdp1-/-;hTDP1 cells + 20 nM CPT, ATP luminescence, 48 h; AID 686979, 2013; note: potency is the fitted concentration of half-maximal effect; nearly all actives have a fitted effect of over 55% in size
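Chicken DT40 Tdp1-/- cells stably complemented with human TDP1 were seeded at 400 cells/well in medium containing 20 nM camptothecin, exposed to pin-transferred compounds, and grown at 37 °C for at least 48 hr. Viability was read as ATP luminescence.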
The depositor's hits bear a star; ? = inconclusive; . = no result shown; [ ] = dose if it differs, or a comment. Rows were chosen to be rich in hits. Some 18% of all compounds tested hit in one or more screens of this group. Unless noted, calls come from the whole dose curve; as a rule, active = well fitted curve in the direction sought with a large enough effect; inconclusive = small, poorly fitted or top-dose-only effect, or another doubt; inactive = no such curve, though single readings can be large; an effect the other way counts as inactive or inconclusive. % is set by controls: 0 for no effect and ±100 for the full control effect.

SMILES | CtBP-E1A inh | TDP1 block | Six1-Eya2 blk | TDP1 cell noCPT | IL-1B inflam inh | TDP1 cell CPT
COc1ccc2c(c1)/C(=C/c1cc(OC)c(OC)c(OC)c1)C(=O)N2 | -7 | . | 8 | 0.73µM* | -6 | 0.52µM*
COc1ccc(-c2noc(CSc3nnc(Cc4ccccc4)n3-c3ccc(Cl)cc3)n2)cc1 | -5 | 8% | -9 | ? | ? | ?
CCOC(=O)CNC(=O)CSc1nc(-c2ccc(C)cc2)ns1 | -18 | -6% | -2 | -20% | -152* | -6%
CC(=O)Nc1ccc(S(=O)(=O)NCC2CCC(C(=O)N3CCCCCC3)CC2)cc1 (stereo unspecified) | -2 | 3% | 0 | ? | 11 | ?
O=C(Nc1ccc(-c2csc(Nc3ccc(Cl)cc3)n2)cc1)c1cc([N+](=O)[O-])cc(C(F)(F)F)c1 | 6 | 6% | 2 | ? | 27 | -27%
COc1ccc(NC(=O)c2ccc3c(c2)CCN3S(=O)(=O)c2ccccc2)cc1 | -3 | 0% | -3 | ? | -56* | ?
CCN(C(=O)c1cn(CC(C)C)c(=O)c2cc(OC)c(OC)cc12)c1cc(OC)ccc1OC | . | 3% | . | 15µM* | . | 13µM*
Cc1ccccc1-c1noc(CSc2nnc(-c3ccncc3)n2-c2ccc(F)cc2)n1 | . | 3% | . | 15µM* | . | ?
O=C1C(Cl)=C(NS(=O)(=O)c2ccc([N+](=O)[O-])cc2)C(=O)c2ccccc21 | -3 | . | -7 | 8.2µM* | -102* | 10µM*
CCOc1ccc(NCc2cccn2-c2nnc(N3CCC(C(=O)NCCc4ccc(OCC)c(OCC)c4)CC3)s2)cc1 | . | 7% | . | 8.2µM* | . | 15µM*
O=C(Cc1ccc(Br)cc1)Nc1cccc(-c2cn3c(n2)SCC3)c1 | 2 | 6% | -13 | ? | -76* | ?
Cc1oc(-c2ccc(Cl)cc2)nc1CN1CCCC(C(=O)NCCCN2CCOCC2)C1 (stereo unspecified) | -5 | 2% | 0 | 23µM* | -4 | -78%
CC(C)(C)OC(=O)N(CCc1ccccc1)Cc1ccccc1OCc1cccc(NC(=O)C2CCCC2)c1 | -11 | . | ? | ? | -2 | 21µM*
O=C(c1cccc(F)c1)N1CCc2ccccc2C1 | 4 | 0% | 1 | -13% | -22 | -16%
COc1cc2c(cc1NC(=O)C(C)Sc1nc3ccccc3n1C)oc1ccccc12 (stereo unspecified) | 6 | 0% | 6 | -17% | 0 | 2%
O=C(COc1cccc2cccnc12)N/N=C/c1ccccc1O | -25 | ? | -18 | 10µM* | 91 | 15µM*
C[C@H](O)[C@@H]1C(=O)N2CCc3ccc(-c4cccc(F)c4)cc3[C@@H]2C[C@@H]1N(C)S(=O)(=O)c1ccccc1 | -3 | . | -3 | ? | -52* | ?
Cn1c(=O)oc2cc(S(=O)(=O)N3CCCC(C(=O)N4CCn5c4nc4ccccc45)C3)ccc21 (stereo unspecified) | . | 3% | . | . | . | .
CC(C)(C)NC(=O)c1ccc(C(=O)NC(C)(C)C)cc1 | 2 | 1% | 11 | ? | -10 | 2%
Cc1nn(C(C)C(=O)NCCN2CCCCCC2)c(=O)c2nn(-c3ccccc3)c(C)c12 (stereo unspecified) | -6 | 1% | 2 | 5% | -5 | -5%
CSCCC(C(=O)Nc1c(C)cccc1C)N(C)CCc1ccccc1 (stereo unspecified) | -3 | . | -11 | 16µM* | -2 | 18µM*
CC(=O)OC1CC2C(C)(C)C(=O)[C@@H]3OC3[C@@]2(C)C2CC[C@]3(C)C(=CC(=O)OC3c3ccoc3)[C@]12C (stereo partly specified) | . | 12%[56.1 µM] | . | -5% | . | 11%
CN(C)C1=NC[C@H](Cc2ccccc2)N1CC1CCCC1 | -13 | -6% | 4 | 23µM* | 10 | 15µM*
NC(=O)c1nsc(C(=O)N(Cc2ccco2)C(C(=O)NC2CCCC2)c2ccc(O)cc2)c1N (stereo unspecified) | 0 | 10% | 0 | ? | -1 | -29%
Cc1cccc(NC(=O)CSc2nc(C)c(CC(=O)c3ccc(Br)cc3)c(C)c2C#N)c1C | -1 | 9% | 9 | 15µM* | 58 | 13µM*
SMILES | CtBP-E1A inh | TDP1 block | Six1-Eya2 blk | TDP1 cell noCPT | IL-1B inflam inh | TDP1 cell CPT
Cc1c(NC(=S)NC(=O)c2cc3ccccc3o2)cccc1C(=O)O | -6 | 3% | -10 | 13% | 37 | 17%
Cc1nnc(C)c2c(C)n(-c3ccc(Br)cc3)c(C)c12 | . | 8% | . | . | . | .
CN(CC(=O)Nc1ccc(F)cc1)C(=O)COc1ccccc1Cc1ccccc1 | -13 | . | 2 | ? | -69* | ?
Cc1c(C(=O)N(Cc2ccc(Cl)cc2)CC2CCCO2)oc2ccc(F)cc12 (stereo unspecified) | . | -1% | . | 15µM* | . | ?
NC(=O)c1ccccc1NC(=O)c1ccc2ccccc2c1 | -2 | 2% | 16 | ? | -12 | -19%
CCn1c(=N)n(CC(=O)c2ccc(Cl)c(Cl)c2)c2ccccc21 | 25 | . | 67 | 21µM* | -73* | 26µM*
O=C1NCCCN1Cc1ccc(Cl)cc1 | -5 | . | -25 | 1% | 3 | 0%
O=C(NNC(=O)c1cnccn1)c1ccc(Cl)c(Cl)c1 | -6 | 3% | -14 | 3.7µM* | 166 | 7.3µM*
CCCNCC1C(Oc2ccc(Cl)cc2Cl)C(=O)N1c1cccc(C)c1C (stereo unspecified) | . | 4% | 0 | 18µM* | -53* | ?
CCCc1ccc2oc(C(=O)N3CCC[C@H]3CO)c(C)c2c1 | . | . | 9 | ? | -9 | -27%
CN(CC(=O)Nc1ccccc1Cl)C(=O)c1cccc(S(=O)(=O)N2CCN(c3ccccc3)CC2)c1 | -2 | . | -14 | ? | -20 | ?
Cn1cccc1C1C=C(c2ccc(C(C)(C)C)cc2)Nc2ncnn21 (stereo unspecified) | -14 | . | -5 | 23µM* | -16 | ?
O=C(c1ccco1)N1N=C(C2CCCCC2)CC1(O)C(F)(F)F (stereo unspecified) | -10 | 8% | 6 | -10% | 29 | 0%
